The values that follow come from article PMC7862700, “An all-to-all approach to the identification of sequence-specific readers for epigenetic DNA modifications on cytosine”.

Experiment in all cases: DAPPL (digital affinity profiling via proximity ligation, sequencing); 10 mM Tris-HCl pH 7.5, 50 mM NaCl, 1 mM DTT, 4% glycerol, room temperature, 30 min; GST-TFs on glutathione beads, 16-mer random dsDNA library, 0.1% formaldehyde crosslink after washing; high values mean tight binding
What all share (conditions): protein: recombinant; tags: N-terminal GST; dsDNA, one strand shown

In test [1] the target is T1, ELK1 (Homo sapiens, UniProt P19419 1-428).
T1 sequence: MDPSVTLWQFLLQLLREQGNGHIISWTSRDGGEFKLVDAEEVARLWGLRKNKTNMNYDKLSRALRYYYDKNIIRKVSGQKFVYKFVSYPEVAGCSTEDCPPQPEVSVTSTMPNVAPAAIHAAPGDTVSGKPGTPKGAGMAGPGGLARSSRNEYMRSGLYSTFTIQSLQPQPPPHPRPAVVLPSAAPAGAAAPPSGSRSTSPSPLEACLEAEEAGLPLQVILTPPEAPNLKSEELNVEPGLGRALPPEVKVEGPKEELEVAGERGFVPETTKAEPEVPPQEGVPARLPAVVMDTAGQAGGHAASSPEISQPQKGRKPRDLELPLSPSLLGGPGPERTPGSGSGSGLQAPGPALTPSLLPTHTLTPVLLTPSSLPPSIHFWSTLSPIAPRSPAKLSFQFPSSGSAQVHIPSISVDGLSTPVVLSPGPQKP
Summed up:
(§1)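 A tag-only sample was pooled with DNA-barcoded human transcription factors that had been expressed in yeast as GST fusions and captured on glutathione beads. The pools were incubated for 30 min at room temperature with 200 nmole of a random double-stranded 16-mer DNA library in Tris/NaCl/DTT/glycerol buffer, then washed, crosslinked with 0.1% formaldehyde, proximity-ligated (BsaI/T4 ligase, 1 h, 37 °C), PCR-amplified and sequenced on an Illumina NextSeq500. Binding signal is each hexamer's read frequency for a factor divided by its frequency for the tag-only sample.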

For test [2], the target named is T2, GABPA (Homo sapiens, UniProt Q06546 1-454).
T2 sequence: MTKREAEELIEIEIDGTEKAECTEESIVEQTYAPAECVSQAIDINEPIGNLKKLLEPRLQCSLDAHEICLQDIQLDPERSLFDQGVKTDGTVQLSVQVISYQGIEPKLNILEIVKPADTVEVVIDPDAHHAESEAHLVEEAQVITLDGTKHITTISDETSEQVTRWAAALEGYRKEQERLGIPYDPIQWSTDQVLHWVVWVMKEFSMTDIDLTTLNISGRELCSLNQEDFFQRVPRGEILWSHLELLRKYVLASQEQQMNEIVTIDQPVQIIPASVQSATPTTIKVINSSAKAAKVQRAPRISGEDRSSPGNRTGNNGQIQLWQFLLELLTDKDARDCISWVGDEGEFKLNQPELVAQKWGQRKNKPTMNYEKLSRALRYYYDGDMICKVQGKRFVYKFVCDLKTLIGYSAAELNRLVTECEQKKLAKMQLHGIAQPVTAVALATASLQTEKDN
Summed up: as §1

In test [3] the target is T3, ERG (Homo sapiens, UniProt P11308 1-479).
T3 sequence: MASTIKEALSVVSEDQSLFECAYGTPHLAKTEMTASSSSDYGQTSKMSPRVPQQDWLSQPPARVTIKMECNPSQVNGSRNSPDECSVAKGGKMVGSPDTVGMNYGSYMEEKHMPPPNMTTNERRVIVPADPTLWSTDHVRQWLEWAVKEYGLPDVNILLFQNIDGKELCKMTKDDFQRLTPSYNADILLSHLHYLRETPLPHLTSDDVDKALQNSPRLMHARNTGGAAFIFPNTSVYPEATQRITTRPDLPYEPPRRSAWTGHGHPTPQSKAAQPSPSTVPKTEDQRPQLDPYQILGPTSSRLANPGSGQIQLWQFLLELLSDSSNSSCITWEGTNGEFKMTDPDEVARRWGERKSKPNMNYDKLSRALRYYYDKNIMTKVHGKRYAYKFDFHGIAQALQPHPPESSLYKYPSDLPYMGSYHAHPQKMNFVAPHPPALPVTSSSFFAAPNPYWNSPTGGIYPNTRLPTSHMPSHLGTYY
Summed up: as §1

Test [4] concerns the target ELF1 (Homo sapiens, UniProt P32519 1-619). Summed up:
as §1

The target of test [5] is T4, EHF (Homo sapiens, UniProt Q9NZC4 1-300).
T4 sequence: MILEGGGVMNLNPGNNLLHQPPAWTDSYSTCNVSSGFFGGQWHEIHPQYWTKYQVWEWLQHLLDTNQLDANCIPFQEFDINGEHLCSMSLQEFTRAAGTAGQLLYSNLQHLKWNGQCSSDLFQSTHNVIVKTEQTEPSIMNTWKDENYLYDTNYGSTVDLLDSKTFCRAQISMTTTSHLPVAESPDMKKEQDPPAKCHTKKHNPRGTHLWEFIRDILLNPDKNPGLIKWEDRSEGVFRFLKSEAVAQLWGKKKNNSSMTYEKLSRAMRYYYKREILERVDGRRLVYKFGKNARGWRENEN
Summed up: as §1

In test [6] the target is SPIB (Homo sapiens, UniProt Q01892 1-262). Summed up: as §1
Test [7] has as its target T5, ELK3 (Homo sapiens, UniProt P41970 1-407).
T5 sequence: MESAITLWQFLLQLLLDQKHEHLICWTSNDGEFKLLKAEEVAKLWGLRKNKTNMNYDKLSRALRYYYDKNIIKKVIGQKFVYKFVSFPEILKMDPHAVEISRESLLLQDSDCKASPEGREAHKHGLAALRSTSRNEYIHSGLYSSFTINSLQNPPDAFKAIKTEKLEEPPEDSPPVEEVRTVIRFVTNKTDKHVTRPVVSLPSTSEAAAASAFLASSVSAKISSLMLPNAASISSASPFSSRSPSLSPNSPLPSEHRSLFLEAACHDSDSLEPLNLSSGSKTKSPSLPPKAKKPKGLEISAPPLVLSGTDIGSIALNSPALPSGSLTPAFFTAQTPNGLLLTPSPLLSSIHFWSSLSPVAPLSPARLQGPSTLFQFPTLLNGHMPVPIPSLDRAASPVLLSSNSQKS
Summed up: as §1

For test [8], the target named is T6, SPIC (Homo sapiens, UniProt Q8N5J4 1-248).
T6 sequence: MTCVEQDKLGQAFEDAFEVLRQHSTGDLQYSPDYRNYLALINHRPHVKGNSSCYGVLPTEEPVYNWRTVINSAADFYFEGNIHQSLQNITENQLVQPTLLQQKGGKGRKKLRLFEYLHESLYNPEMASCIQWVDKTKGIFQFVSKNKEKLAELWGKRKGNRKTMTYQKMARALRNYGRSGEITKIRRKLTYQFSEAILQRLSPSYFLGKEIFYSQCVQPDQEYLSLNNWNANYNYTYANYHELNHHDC
Summed up: as §1

The target of test [9] is ELF4 (Homo sapiens, UniProt Q99607 1-663). Summed up:
as §1

SPIB, sequence (Q01892 whole entry): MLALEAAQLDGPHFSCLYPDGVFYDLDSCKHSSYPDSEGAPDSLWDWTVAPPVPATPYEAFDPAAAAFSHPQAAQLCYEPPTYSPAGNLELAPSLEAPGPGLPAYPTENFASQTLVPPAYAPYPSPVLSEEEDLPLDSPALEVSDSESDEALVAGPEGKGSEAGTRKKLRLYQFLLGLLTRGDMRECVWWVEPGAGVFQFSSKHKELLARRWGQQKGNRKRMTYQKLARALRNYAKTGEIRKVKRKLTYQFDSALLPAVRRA
ELF1, sequence (P32519 whole entry): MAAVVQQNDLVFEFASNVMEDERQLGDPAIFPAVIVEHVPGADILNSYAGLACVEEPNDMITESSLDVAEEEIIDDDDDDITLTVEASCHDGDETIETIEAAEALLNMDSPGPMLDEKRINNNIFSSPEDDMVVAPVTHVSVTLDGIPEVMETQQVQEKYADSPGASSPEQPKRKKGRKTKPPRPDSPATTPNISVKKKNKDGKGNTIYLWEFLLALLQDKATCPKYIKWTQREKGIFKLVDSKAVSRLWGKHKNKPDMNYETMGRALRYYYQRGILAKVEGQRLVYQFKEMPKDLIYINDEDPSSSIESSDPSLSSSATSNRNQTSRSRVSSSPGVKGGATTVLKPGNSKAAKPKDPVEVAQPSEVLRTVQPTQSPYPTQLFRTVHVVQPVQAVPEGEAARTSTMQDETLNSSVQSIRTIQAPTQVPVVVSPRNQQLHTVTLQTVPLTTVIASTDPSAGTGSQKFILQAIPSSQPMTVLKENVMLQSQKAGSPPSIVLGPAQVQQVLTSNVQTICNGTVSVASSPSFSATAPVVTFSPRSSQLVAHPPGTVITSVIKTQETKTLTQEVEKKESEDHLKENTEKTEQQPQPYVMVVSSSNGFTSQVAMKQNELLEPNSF
ELF4, sequence (Q99607 whole entry): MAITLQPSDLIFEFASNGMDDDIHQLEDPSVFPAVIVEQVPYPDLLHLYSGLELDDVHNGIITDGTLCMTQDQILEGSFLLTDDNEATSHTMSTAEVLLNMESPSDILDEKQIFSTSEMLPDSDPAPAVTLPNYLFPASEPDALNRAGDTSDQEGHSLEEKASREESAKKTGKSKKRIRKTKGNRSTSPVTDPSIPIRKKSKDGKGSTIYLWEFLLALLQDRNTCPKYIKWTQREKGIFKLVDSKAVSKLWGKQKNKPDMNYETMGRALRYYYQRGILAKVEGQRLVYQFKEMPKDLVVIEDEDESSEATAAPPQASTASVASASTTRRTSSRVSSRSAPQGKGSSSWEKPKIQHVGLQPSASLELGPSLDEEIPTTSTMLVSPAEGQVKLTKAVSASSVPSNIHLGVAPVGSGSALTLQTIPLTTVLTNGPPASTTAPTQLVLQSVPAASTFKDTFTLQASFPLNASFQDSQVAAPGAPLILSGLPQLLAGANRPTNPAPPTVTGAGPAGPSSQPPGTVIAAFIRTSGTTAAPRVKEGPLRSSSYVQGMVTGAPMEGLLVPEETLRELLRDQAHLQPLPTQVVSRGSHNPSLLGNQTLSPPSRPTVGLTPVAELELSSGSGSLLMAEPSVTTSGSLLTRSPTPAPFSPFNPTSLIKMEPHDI

CGTTTA: the binding signal in test [1] is 1.08 fold enrichment (6-mer frequency, TF over GST control); in test [2], 1.13 fold enrichment (6-mer frequency, TF over GST control); in test [3] it was 1.05 fold enrichment (6-mer frequency, TF over GST control); in test [4], 1.06 fold enrichment (6-mer frequency, TF over GST control); in [5] it was 1.06 fold enrichment (6-mer frequency, TF over GST control); in [6], 1.11 fold enrichment (6-mer frequency, TF over GST control). Also, the binding signal was 1.12 fold enrichment (6-mer frequency, TF over GST control) in test [7]; 1.03 fold enrichment (6-mer frequency, TF over GST control) in test [8]; 1.07 fold enrichment (6-mer frequency, TF over GST control) in [9].
